The nature of assay [1]: compounds binding Alexa647 anti-His antibody – biochemical, small-molecule microarray, 635 nm fluorescence, artefact control for SMM control protein annotation, primary screen (AID 1128).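 Further: score merges feature fluorescence with signal-to-noise for each printed compound spot.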 The following applies: higher = more signal.
Assay [2] relates to Human papillomavirus type 1a E7 protein (residues 1-88). Kind of assay: HPV1a E7 small-molecule binders, primary screen, biochemical, small-molecule microarray, residues 1-88, 635 nm (AID 1129). The following applies: small-molecule microarray binding, fluorescence 635 nm; higher = more signal.
Assay [3] deals with Focal adhesion kinase 1 (Homo sapiens) (UniProt Q05397). Put plainly: PTK2 protein binding on printed compound slides – biochemical, small-molecule microarray, 635/667 nm fluorescence, BSA, DTT, primary screen (AID 1130).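 Further: composite of spot emission at 667 nm and signal to noise over triplicate slides.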 The note with it: 635 nm fluorescence, higher = more signal.
Sequence of Focal adhesion kinase 1 (Homo sapiens) (Q05397 whole entry, looked up): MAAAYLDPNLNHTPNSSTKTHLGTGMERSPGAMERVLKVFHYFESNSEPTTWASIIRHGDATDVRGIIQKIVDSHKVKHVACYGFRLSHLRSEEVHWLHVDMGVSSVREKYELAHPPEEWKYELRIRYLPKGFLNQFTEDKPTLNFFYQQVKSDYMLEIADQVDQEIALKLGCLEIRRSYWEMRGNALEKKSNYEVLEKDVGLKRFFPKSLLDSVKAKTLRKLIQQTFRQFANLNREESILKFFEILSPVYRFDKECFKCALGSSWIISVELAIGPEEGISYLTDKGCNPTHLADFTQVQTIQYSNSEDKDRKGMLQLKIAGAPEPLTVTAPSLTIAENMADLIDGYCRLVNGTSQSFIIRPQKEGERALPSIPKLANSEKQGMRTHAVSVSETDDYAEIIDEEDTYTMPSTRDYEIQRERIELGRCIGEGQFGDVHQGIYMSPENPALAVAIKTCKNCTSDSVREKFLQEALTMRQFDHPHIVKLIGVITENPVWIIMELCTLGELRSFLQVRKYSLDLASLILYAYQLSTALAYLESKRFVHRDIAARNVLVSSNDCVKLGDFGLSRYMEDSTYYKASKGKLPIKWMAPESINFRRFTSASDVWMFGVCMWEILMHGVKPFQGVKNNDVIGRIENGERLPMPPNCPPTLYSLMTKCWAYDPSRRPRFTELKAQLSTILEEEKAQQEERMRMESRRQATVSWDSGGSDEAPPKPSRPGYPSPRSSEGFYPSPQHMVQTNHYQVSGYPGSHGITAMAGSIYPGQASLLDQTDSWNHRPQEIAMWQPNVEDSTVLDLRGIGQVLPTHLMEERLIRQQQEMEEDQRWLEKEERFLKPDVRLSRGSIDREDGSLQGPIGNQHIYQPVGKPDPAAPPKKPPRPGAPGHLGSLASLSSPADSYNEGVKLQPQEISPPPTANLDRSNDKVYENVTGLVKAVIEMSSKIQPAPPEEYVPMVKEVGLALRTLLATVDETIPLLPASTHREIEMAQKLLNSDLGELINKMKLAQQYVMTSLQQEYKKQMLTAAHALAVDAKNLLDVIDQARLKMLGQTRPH
For assay [4], the system named is Fibrinogen (Alexa647-labelled). Put plainly: Alexa647-fibrinogen binding to printed small molecules – biochemical, small-molecule microarray, 635/667 nm fluorescence, artefact control for SMM control-protein annotation, profiling panel (AID 1131).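 Further: z-score merges 667 nm fluorescence with per-spot signal-to-noise over triplicate slides.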 The following applies: fibrinogen-A647 binding fluorescence, higher = more signal.
Assay [5] deals with Follistatin (Homo sapiens) (UniProt P19883). Put plainly: FST protein binding to printed compounds – biochemical, small-molecule microarray, 635/667 nm fluorescence, primary screen (AID 1132). The following applies: 635 nm fluorescence, higher = more signal.
Sequence of Follistatin (Homo sapiens) (P19883 whole entry, looked up): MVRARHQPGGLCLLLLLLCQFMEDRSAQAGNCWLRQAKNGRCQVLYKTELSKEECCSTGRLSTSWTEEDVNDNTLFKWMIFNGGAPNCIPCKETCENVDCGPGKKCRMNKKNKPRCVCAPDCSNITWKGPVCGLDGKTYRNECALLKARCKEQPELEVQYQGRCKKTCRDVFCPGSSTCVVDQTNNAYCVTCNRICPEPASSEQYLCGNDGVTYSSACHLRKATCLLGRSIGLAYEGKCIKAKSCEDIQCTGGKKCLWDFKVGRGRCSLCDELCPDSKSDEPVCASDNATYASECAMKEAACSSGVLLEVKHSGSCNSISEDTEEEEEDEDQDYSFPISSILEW
Assay [6] has as its target Fibroblast growth factor 2 (Homo sapiens) (UniProt P09038). Kind of assay: basic fibroblast growth factor binding to printed compounds – biochemical, small-molecule microarray, 635/667 nm fluorescence, primary screen (AID 1133). The following applies: FGF2, fluorescence 635/667, higher = more signal.
Assay [7] in a line: JC-1 mitochondrial potential readout, lung cancer cells – cell-based, A549, JC-1 fluorescence, basal, 24 h, 100 nL, profiling panel (AID 1138).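 Further: A549 lung adenocarcinoma cells under basal conditions with no added stimulus; test concentration not given here.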 The note with it: higher = more signal.
The subject of a further assay is Lefty1. Kind of assay: Lefty1 protein binding to printed compounds – biochemical, small-molecule microarray, 635/667 nm fluorescence, primary screen (AID 1139). The note with it: fluorescence 635/667, higher = more signal.
The subject of assay [8] is wheat germ agglutinin (Triticum aestivum), Alexa647-labelled. Put plainly: Alexa647-WGA lectin binding to printed small molecules – biochemical, small-molecule microarray, 635/667 nm fluorescence, artefact control for SMM control-protein annotation, profiling panel (AID 1140).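 Further: score merges 667 nm feature emission with signal to noise over triplicate slides.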 The following applies: WGA-A647 binding, 635 nm fluorescence, higher = more signal.
The target of assay [9] is Luciferin 4-monooxygenase (Photinus pyralis) (UniProt P08659). Put plainly: inhibition of purified Photinus pyralis luciferase – biochemical, luminescence, purified enzyme, 2006 set, primary screen (AID 1141).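 Further: cell-free assay with purified firefly luciferase at 100 ng per well in PBS; test concentration not given here.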 The note with it: purified firefly luciferase, SteadyGlo luminescence, 30 min; higher = more signal, called active from +8 up or from −8 down.
Sequence of Luciferin 4-monooxygenase (Photinus pyralis) (P08659 whole entry, looked up): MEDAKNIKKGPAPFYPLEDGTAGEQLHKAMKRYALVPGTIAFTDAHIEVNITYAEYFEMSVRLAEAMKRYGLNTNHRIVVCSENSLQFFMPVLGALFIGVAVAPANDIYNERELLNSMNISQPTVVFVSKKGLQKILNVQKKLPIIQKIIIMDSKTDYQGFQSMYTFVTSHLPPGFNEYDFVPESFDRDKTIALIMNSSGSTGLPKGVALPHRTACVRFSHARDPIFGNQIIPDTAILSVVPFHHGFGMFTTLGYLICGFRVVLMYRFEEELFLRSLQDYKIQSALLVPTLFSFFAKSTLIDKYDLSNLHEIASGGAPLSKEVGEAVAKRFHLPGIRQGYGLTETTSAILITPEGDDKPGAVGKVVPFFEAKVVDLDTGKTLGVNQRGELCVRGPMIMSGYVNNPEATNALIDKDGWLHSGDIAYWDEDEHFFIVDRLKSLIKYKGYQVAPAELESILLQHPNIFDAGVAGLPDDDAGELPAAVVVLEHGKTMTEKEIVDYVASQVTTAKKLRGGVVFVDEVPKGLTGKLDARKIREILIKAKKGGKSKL
The subject of assay [10] is Wnt5a (protein binding on small-molecule microarray). Put plainly: small molecules binding Wnt5a protein – biophysical, small-molecule microarray, 635/667 nm fluorescence, primary screen (AID 1142).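 Further: fluorescence read at 667 nm with signal to noise per printed feature.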 The note with it: 635 nm fluorescence, higher = more signal.
The nature of assay [11]: ATP-based viability of Huh7 replicon cells – cell-based, CellTiter-Glo luminescence, basal, 48 h, cytotoxicity control for HCV replication inhibitor project, primary screen (AID 1143).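 Further: Huh7 hepatoma cells carrying a hepatitis C replication reporter with no stimulus; test concentration not given here.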 The following applies: higher = more signal, called active from +8 up or from −8 down. For orientation: Replicon systems follow genome replication, usually without infectious particles.
Assay [12] is described as follows: Pseudomonas biofilm growth suppression – PAO1 strain, BacTiter-Glo luminescence, LB-PBS, primary screen (AID 1144). The following applies: P. aeruginosa PAO1 biofilm, 12 h, higher = more signal.
The nature of assay [13]: basal CRE-LacZ reporter activity in PC12 – cell-based, unstimulated, primary screen (AID 1145). The note with it: no forskolin, luminescence, 4.5 h, higher = more signal, called active from +8 up or from −8 down.
The nature of assay [14]: forskolin-driven CRE-LacZ activity in PC12 – cell-based, CRE-LacZ reporter, forskolin-stimulated, primary screen (AID 1146).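 Further: PC12 cells with 6xCRE LacZ reporter stimulated by forskolin 10 µM; beta-galactosidase reporter signal reflecting CREB driven transcription.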 The note with it: luminescence, 4.5 h, higher = more signal, called active from +8 up or from −8 down.
Assay [15] addresses Streptavidin (Streptomyces avidinii) (UniProt P22629). Put plainly: compounds binding control protein streptavidin – biophysical, small-molecule microarray, 635/667 nm fluorescence, artefact control for SMM compound annotation, primary screen (AID 1147).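 Further: signal reflects streptavidin binding to arrayed compounds as a control protein.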 The following applies: higher = more signal.
Assay [16] in a line: probe aInhba binding on compound microarray – biochemical, small-molecule microarray, 635/667 nm fluorescence, primary screen (AID 1148).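 Further: score merges 667nm spot fluorescence with signal-to-noise for antibody binding to printed compounds.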 The following applies: higher = more signal.
In assay [17] the target is Torsin-1A (Homo sapiens) (UniProt O14656). Put plainly: TOR1A wild-type binding on microarray – cell lysate, small-molecule microarray, lysate, 635/667 nm, primary screen (AID 1149). The note with it: COS7 hTOR1A-WT lysate, 635 nm fluorescence, higher = more signal.
Sequence of Torsin-1A (Homo sapiens) (O14656 whole entry, looked up): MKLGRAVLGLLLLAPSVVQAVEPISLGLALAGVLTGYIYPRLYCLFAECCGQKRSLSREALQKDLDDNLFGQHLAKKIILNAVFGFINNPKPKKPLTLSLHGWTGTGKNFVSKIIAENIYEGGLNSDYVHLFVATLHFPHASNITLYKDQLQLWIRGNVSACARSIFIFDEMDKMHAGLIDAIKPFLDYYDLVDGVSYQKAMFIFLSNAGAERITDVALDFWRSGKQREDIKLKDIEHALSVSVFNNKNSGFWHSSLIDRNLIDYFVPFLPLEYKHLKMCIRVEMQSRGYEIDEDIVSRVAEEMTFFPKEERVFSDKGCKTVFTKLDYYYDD
Assay [18] has the same target. Kind of assay: torsin A mutant lysate binding on microarrays – cell lysate, small-molecule microarray, COS7 lysate, 635/667 nm fluorescence, primary screen (AID 1150).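 Further: score pools 667 nm emission and signal to noise measuring lysate protein binding.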 The following applies: COS7 hTOR1A mutant lysate, 635 nm fluorescence, higher = more signal.
For assay [19], the system named is Sonic hedgehog protein (Shh). Put plainly: Sonic hedgehog microarray binding compounds – biochemical, small-molecule microarray, 635/667 nm fluorescence, primary screen (AID 1151).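 Further: Shh protein binding to compounds spotted on small-molecule microarray slides; score combines spot fluorescence intensity with signal-to-noise across triplicate slides.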 The note with it: 635 nm fluorescence, higher = more signal.

Active and inactive are the calls of the source. Unless noted, how the calls were made is not given here.

The values below come from PubChem BioAssay.

Sequence of Streptavidin (Streptomyces avidinii) (P22629 whole entry, looked up): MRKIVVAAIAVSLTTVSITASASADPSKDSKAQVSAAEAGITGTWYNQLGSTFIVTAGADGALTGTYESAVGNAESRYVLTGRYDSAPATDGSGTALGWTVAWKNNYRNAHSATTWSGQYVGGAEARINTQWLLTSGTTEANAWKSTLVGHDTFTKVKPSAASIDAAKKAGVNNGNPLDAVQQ
Sequence of Fibroblast growth factor 2 (Homo sapiens) (P09038 whole entry, looked up): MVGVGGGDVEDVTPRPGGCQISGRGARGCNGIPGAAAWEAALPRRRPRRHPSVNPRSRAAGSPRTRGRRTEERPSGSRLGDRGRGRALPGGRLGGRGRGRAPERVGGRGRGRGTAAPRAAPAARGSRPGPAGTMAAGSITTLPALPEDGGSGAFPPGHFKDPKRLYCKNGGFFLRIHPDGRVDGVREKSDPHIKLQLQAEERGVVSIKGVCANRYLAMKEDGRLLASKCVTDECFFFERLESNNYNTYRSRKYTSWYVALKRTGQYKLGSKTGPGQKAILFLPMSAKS

For `COc1ccc(C#Cc2ccc3c(c2)[C@]2(C(=O)N3)[C@H](c3ccccc3OCCO)N3[C@H](c4ccccc4)[C@H](c4ccccc4)OC(=O)[C@H]3[C@@H]2C(=O)NC[C@H](O)c2ccccc2)cc1`, the composite z-score in assay [1] turned out to be 1.05; in [2] it was 1.14; in [3] it was 1.31; in assay [4], 0.848; in [5] it was 1.27; in [6] it was 1.62. For the same molecule, the composite z-score was 1.06 with Lefty1; 0.319 in assay [8]; 0.537 in assay [10]; 0.448 in assay [15]; -0.0259 in assay [16]; 0.138 in the assay with Torsin-1A (Homo sapiens) [17]. Besides, the composite z-score with Torsin-1A (Homo sapiens) [18] was found to be 0.701; in assay [19], 1.72. Besides, the z-score in [7] was -1.25; in assay [9] it was 0.412 (inactive); in assay [11] it was -5.57 (inactive); in [12] it was -0.627 (inactive); in [13], 0.0921 (inactive); in assay [14], -0.54 (inactive).

On to `COCCCNC(=O)[C@]1(Cc2ccccc2CN=[N+]=[N-])N=C(c2ccc(OCCCO)cc2)O[C@@H]1c1ccccc1N=[N+]=[N-]`, for which the composite z-score amounted to 2.6 in assay [1]; 1.2 in [2]; 0.641 in assay [3]; 0.927 in assay [4]; 0.564 in [5]; 0.854 in assay [6]. For the same molecule, the composite z-score in the assay on Lefty1 was -0.108; in [8], 1.2; in assay [10] it was 0.693; in assay [15], 0.437; in assay [16], 0.4; in the assay with Torsin-1A (Homo sapiens) [17], 0.637. The composite z-score is 0.557 with Torsin-1A (Homo sapiens) [18] and -0.448 in assay [19]. Besides, the z-score in [7] is 0.398; in [9] it was -6.03 (inactive); in [11] it was -4.12 (inactive); in [12], 0.206 (inactive); in assay [13], 2 (inactive); in assay [14] it was -0.786 (inactive).

Take `CCCC1(C(=O)OC)C=C2C(=C(C(C)C)C(=O)C2C)CN1` (stereo not given): the composite z-score in assay [1] was 1.76; in assay [2] it was -1.58; in assay [3], -0.222; in assay [4] it was -0.727; in assay [5], -0.927; in [6], -0.434. In addition, the composite z-score in the assay with Lefty1 is -1.1; in assay [8], -0.116; in assay [10], -0.0597; in assay [15] it was -0.481; in [16], -0.0791; with Torsin-1A (Homo sapiens) [17], -0.814. In addition, the composite z-score in the assay with Torsin-1A (Homo sapiens) [18] was 0.29; in assay [19] it was -0.182. The z-score in [7] was 0.905; in assay [9] it was 1.88 (inactive); in assay [11], -0.349 (inactive); in assay [12], 0.2 (inactive); in assay [13], 0.786 (inactive); in assay [14] it was -0.645 (inactive).

With `C=CCOC(=O)[C@@H]1[C@H]2C(=O)O[C@H](c3ccccc3)[C@H](c3ccccc3)N2[C@H](c2ccc(OCCOC(=O)[C@H]3C[C@H]4C(=O)N[C@@H](CCCCN(C)C)C(=O)N4[C@H]3c3cccc(OCCO)c3)cc2)[C@@]12C(=O)Nc1ccccc12`, the composite z-score in assay [1] is 2.06; in assay [2], -0.246; in assay [3] it was 0.0815; in [4] it was 0.498; in [5], 0.519; in assay [6] it was 0.382. For the same molecule, the composite z-score in the assay with Lefty1 is -0.0986; in [8], 0.517; in assay [10], -0.234; in assay [15], 1.61; in assay [16] it was -0.141; with Torsin-1A (Homo sapiens) [17], 1.2. The composite z-score with Torsin-1A (Homo sapiens) [18] was found to be 0.824; in assay [19], 0.769. Besides, the z-score in assay [7] is -0.407; in assay [9], 0.892 (inactive); in assay [11], 0.132 (inactive); in [12], -0.306 (inactive); in [13] it was -0.394 (inactive); in [14] it was -0.647 (inactive).
